Results: the supplement of paper PMC11219838

Test system: Caenorhabditis elegans L1 (N2)
Assay: survival and reproduction score of C. elegans L1 (0: 0-10 living worms, 1: 11-20, 2: 21-50, 3: >50, 4: overgrown) (score 0-4); higher = more worms, less nematicidal, active = 1 or less; extreme values may be limits of the assay
Conditions: 60 µM; 6 days; temperature: 20 °C
Summary of the method: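 Compound was pinned to a final 60 µM (0.6% v/v DMSO) into 96-well wells, each holding about 20 synchronized C. elegans N2 L1s and E. coli HB101 in liquid NGM. After 6 days of shaking at 200 rpm and 20 °C in sealed plates, the worms in each well were examined. The ordinal readout of survival and reproduction, based on living worms per well, was assessed under a dissection microscope. On this scale 0 meant 0–10 worms and 4 meant overgrown, starved wells, and two biological replicates were averaged.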

| SMILES | survival and reproduction score |
| --- | --- |
| Cc1ccc(-c2noc(COc3ccc(C)cc3C)n2)cc1 | 4 (inactive) |
| Cc1ccc(-c2nnc(SCc3c(C)cc(C)cc3C)o2)cc1 | 4 (inactive) |
| CCOc1cc(C#N)ccc1OCc1nc(-c2cccs2)no1 | 4 (inactive) |
| Cc1ccc(-c2nnc(SCC(=O)Nc3cc(C)c(C)cc3Br)o2)cc1 | 4 (inactive) |
| Clc1cccc(-c2nc(-c3ccncc3)no2)c1 | 0 (active) |
| COc1ccc(-c2nnc(SCC(=O)Nc3ccc(Br)c(C)c3)o2)cc1 | 4 (inactive) |
| COC(=O)c1ccc(CSc2nnc(-c3cccnc3)o2)cc1 | 4 (inactive) |
| COc1ccc(-c2nnc(SCC(=O)Nc3ccc(C)cc3Br)o2)cc1 | 4 (inactive) |
| O=C(CSc1nnc(-c2ccco2)o1)Nc1ccc(Br)cc1 | 4 (inactive) |
| Cc1ccccc1-c1noc(-c2cccc(Br)c2)n1 | 4 (inactive) |
| CC(C)Oc1ccc(-c2nc(-c3cccnc3)no2)cc1 | 0 (active) |
| Cc1ccc(-c2noc(-c3ccc(C)cc3)n2)cc1 | 0.5 (active) |
| CC(=O)c1cccc(NC(=O)CSc2nnc(-c3ccccc3)o2)c1 | 4 (inactive) |
| CCn1c(SCc2nc(-c3cccs3)no2)nnc1-c1ccco1 | 2 (inactive) |
| Cc1cc(OCc2nc(-c3ccncc3)no2)c(C)cc1Br | 4 (inactive) |
| Clc1cccc(OCc2nc(-c3ccncc3)no2)c1 | 3.5 (inactive) |
| O=C(CSc1nnc(-c2ccncc2)o1)Nc1ccccc1Cl | 4 (inactive) |
| CCCCSc1nnc(-c2ccc(Br)cc2)o1 | 0 (active) |
| c1ccc(CSc2nnc(-c3cccnc3)o2)cc1 | 4 (inactive) |

| SMILES | survival and reproduction score |
| --- | --- |
| CC(=O)Nc1c(C)ccc(CNC(=O)CSc2nnc(-c3ccc(C(C)(C)C)cc3)o2)c1C | 4 (inactive) |
| COc1ccc(-c2noc(COc3ccccc3Cl)n2)cc1 | 4 (inactive) |
| COc1ccc(-c2noc(COc3ccc(C(C)(C)C)cc3Br)n2)cc1 | 4 (inactive) |
| Cc1ccccc1-c1nc(-c2ccc(Cl)cc2)no1 | 0 (active) |
| Clc1cc(Cl)c(OCc2nc(-c3ccncc3)no2)cc1Cl | 4 (inactive) |
| O=C(CSc1nnc(-c2ccccc2Cl)o1)c1ccc2c(c1)CCCC2 | 4 (inactive) |
| N#Cc1ccccc1NC(=O)CSc1nnc(-c2ccccc2)o1 | 4 (inactive) |
| c1csc(-c2nnc(-c3cccs3)o2)c1 | 2 (inactive) |
| COc1ccc(-c2noc(-c3ccccc3Cl)n2)cc1 | 4 (inactive) |
| O=C(CSc1nnc(-c2ccccc2Cl)o1)Nc1ccccn1 | 4 (inactive) |
| COc1ccc(-c2nnc(SCC(=O)Nc3ccccc3F)o2)cc1 | 4 (inactive) |
| Cc1ccc(-c2nnc(SCc3ccccc3C)o2)cc1 | 4 (inactive) |
| COc1ccc(NC(=O)CSc2nnc(-c3ccc(Br)cc3)o2)cc1 | 4 (inactive) |
| Brc1ccc(-c2noc(COc3ccc4c(c3)OCO4)n2)cc1 | 4 (inactive) |
| Clc1cc(Br)ccc1OCc1nc(-c2ccncc2)no1 | 4 (inactive) |
| Cc1ccc(-c2nc(-c3cccc(C(F)(F)F)c3)no2)cc1 | 3.5 (inactive) |
| Cc1ccc(NC(=O)CSc2nnc(-c3ccncc3)o2)cc1Cl | 4 (inactive) |
| CCOc1cc(-c2nc(-c3ccccc3OC)no2)cc(OCC)c1OCC | 4 (inactive) |
| COc1cccc(-c2noc(-c3ccc(C)cc3Cl)n2)c1 | 4 (inactive) |
